From PubChem BioAssay AID504725 (Broad Institute, 2011)
Potency and affinity values are given separately. Calls of active or inactive are those of the source. No rule for the calls is given here.

Target: KSHV LANA C-terminal domain (residues 932-1162) binding to LBS DNA (UniProt O40947)
Assay: inhibitors of C-LANA binding to LBS DNA, dose response, biochemical, fluorescence polarization, cherry-picked samples (AID 504725)
Conditions: MBP-C-LANA / FAM-LBS DNA fluorescence polarization, percent change from plate compound-well median; series mostly up to 35 µM

outcome, inactive:
O=C(NCCCO)c1ccc2nc(-c3ccco3)c(-c3ccco3)nc2c1
COc1cc(SC)ccc1C(=O)Nc1nc(C)cs1
COc1cccc(-c2cc(C(=O)N3CCN(S(=O)(=O)c4ccccc4)CC3)[nH]n2)c1
CC(/C=C1\SC(=S)N(CCCC(=O)Nc2ccc(C(=O)O)cc2)C1=O)=C\c1ccccc1
O=C1CN=C(Nc2ccccc2Cl)N1Cc1ccc2c(c1)OCO2
O=C(O)CN1C(=O)/C(=C\c2cc(Br)ccc2OCc2ccc([N+](=O)[O-])cc2)SC1=S
Cc1cc(S(=O)(=O)NC2CCN(Cc3ccccc3)CC2)c(C)cc1Cl
Cc1ccc(CSc2ncnc3onc(C)c23)cc1
COc1cccc(OCCCn2cc(/C=C3/C(=N)N4C=C(C)SC4=NC3=O)c3ccccc32)c1
S=c1[nH]nc([C@@H]2C[C@H]2c2ccccc2)n1-c1ccccc1Cl
Cc1ccsc1/C=N/NC(=O)Cc1ccc(Cl)cc1
Cc1cc(NC(=O)CSc2nnc(COc3cccc(C)c3C)n2C)no1
Nc1c(-c2ccccn2)cnn1-c1nc(-c2ccc(F)cc2)cs1
CC(=O)N(C(C)=O)N1C(=O)c2cccc3c(N4CCOCC4)ccc(c23)C1=O
O=C(NCCCN1CCCC1=O)c1ccc2c(c1)ncn2C1CCCCC1
Nc1nc(SCC(=O)N2CCCCC2)[nH]c(=O)c1NC(=O)c1cccs1
CN(Cc1cnc2nc(N)nc(N)c2n1)c1ccc(C(=O)NC(CCC(=O)O)C(=O)O)cc1 (configuration not stated)
CSc1ncccc1C(=O)OCCCC(=O)c1ccc(F)cc1
COc1cccc(NC(=O)N(CCN(C)C)C(C)c2cccnc2)c1 (configuration not stated)
Cc1cc(C)n2nc(C(=O)OC(C)C(=O)c3cc(C)c(C)cc3C)nc2n1 (configuration not stated)
CC(=O)Nc1ccc(S(=O)(=O)Nc2ccccc2N2CCOCC2)cc1
CC1CCCN(C(=O)C(=O)c2cn(CC(=O)N3CCCCCC3)c3ccccc23)C1 (configuration not stated)
COc1cc(SC)ccc1C(=O)OCC(=O)N1CCN(C(C)=O)CC1
CCCc1nnc(NC(=O)CCC(=O)NCc2ccc(OC)cc2)s1
NNC(=O)C1C(O)CCC2CN3CCc4c([nH]c5ccccc45)C3CC21 (configuration not stated)
Cc1c(NC(=O)CCC2CCCCC2)cc(C(=O)N2CCOCC2)cc1[N+](=O)[O-]
O=C(N/N=C\c1ccc([N+](=O)[O-])o1)c1cncc(Br)c1
COc1cc(C(=O)O)cc(NC(=O)c2ccco2)c1OC
NC(=O)C1=NOC(CNc2ncc(C(F)(F)F)cc2Cl)C1 (configuration not stated)
O=C(CSc1cccc2cccnc12)N/N=C/c1ccc(O)cc1
Cc1ccc(OCC(=O)NC(=S)Nc2cccc(NC(=O)c3ccc(Cl)cc3Cl)c2)cc1
CCOCCCn1c(SCC(=O)NC(C)(C)C)nc2ccccc2c1=O
O=C(O)c1ccccc1NS(=O)(=O)c1ccc(N/N=C/c2ccc(O)c(O)c2)c([N+](=O)[O-])c1
NC(=O)C1(N2CCCCC2)CCN(Cc2ccc(Br)cc2)CC1
COc1cccc(/C=N/NC(=O)C(=O)NCc2cccnc2)c1O
O=C(CCN1C(=O)/C(=C/c2ccco2)SC1=S)Nc1ccc(C(=O)O)c(O)c1
COC(=O)c1ccccc1OCC(=O)N1CCN(c2ccc(Cl)cc2)CC1
